Abeta yeast res = A-beta toxicity reversal in yeast. yeast expressing A-beta42, growth rescue, OD600, 48 h; response scale: 0% DMSO, 100% iron-clioquinol control. Potency, µM (doses to about 46.1 µM), most hits filed as activators. actives 0.063% (n = 410,000). AID 1347071; also: nearly all actives have a fitted effect of over 55% in size
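Yeast A-beta toxicity model in growth medium with pinned compounds, 48 h at 30 C; growth read as absorbance at 600 nm. Normalized to FeCl3/clioquinol equimolar mix (positive) and DMSO (negative).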
aSyn rescue = rescues yeast growth from alpha-synuclein toxicity | Potency, µM (series often up to 46.1 µM), without a hit: at the top dose growth rescue (activation), actives largely listed as activators | actives 0.14% (n = 370,000) | Yeast expressing alpha-synuclein, growth rescue, BacTiter-Glo, 24 h | AID 652106; also: % of control where 0% means no effect; nearly all actives have a fitted effect of over 65% in size
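Screening used galactose-induced yeast with toxic alpha-synuclein levels, exposed to compound for 24 hr at 30 deg C. Cell growth, read with BacTiter-Glo luminescence, gave the measured signal.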
TDP-43 yeast inh = TDP-43 toxicity inhibition in yeast. TDP-43 expressing yeast growth rescue, BacTiter-Glo, 24 h. Potency, µM (highest dose often 46.1 µM), for the others: at the top dose growth rescue (activation), actives largely listed as activators. actives 1.8% (n = 410,000). AID 652104; also: % of control where 0% means no effect; nearly all actives have a fitted effect of over 50% in size
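Readout is BacTiter-Glo luminescence of cell growth, so inhibitors register as activators. TDP-43-expressing yeast at OD600=0.02 in galactose medium, after raffinose pregrowth to mid-log, were incubated with compound for 24 hr at 30 deg C.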
FUS yeast rescue = suppressors of FUS proteinopathy in yeast; S. cerevisiae FUS-expressing, growth rescue, OD600, 24 h; actives 0.24% (n = 390,000); Potency, µM (series often up to 76.6 µM), actives largely listed as activators;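 also: plate controls were DMSO vehicle for no effect and reference control for full effect; nearly all actives have a fitted effect of over 55% in size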
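Galactose (2%) drives FUS expression in yeast precultured in raffinose; seeding density OD 0.005. Test compounds incubated 24hr at 30C and 99% humidity before absorbance at 600 nm was measured.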
* hit, by the source's call; ! = not confirmed by another sample. Sampled rows, rich in hits. Any-hit rate of the full collection: about 2.1%. Calls follow the shape of the dose curve; as a rule, active = well fitted curve in the direction sought with a large enough effect; inconclusive = small, poorly fitted or top-dose-only effect, or another doubt; inactive = no such curve, though single readings can be large; an effect the other way counts as inactive or inconclusive. Potency is read from the fitted curve at half-maximal effect.

CCOC(=O)Nc1ccc(C(=O)/C=C/c2ccccc2)cc1 was read as Abeta yeast res inactive, aSyn rescue 1%, TDP-43 yeast inh 14µM* and FUS yeast rescue inactive.
Cc1[nH]nc(-c2ccc(O)cc2O)c1-c1ccc(Cl)cc1 was read as Abeta yeast res inactive, aSyn rescue 1%, TDP-43 yeast inh 20µM* and FUS yeast rescue inactive.
Oc1ccc(N2CCN(c3nc(-c4cccs4)nc4ccccc34)CC2)cc1 was read as Abeta yeast res inactive, aSyn rescue 3%, TDP-43 yeast inh inconclusive and FUS yeast rescue inactive.
CCOc1ccccc1NC(=O)c1nc(SCc2ccccc2F)ncc1Cl was read as aSyn rescue -2%.
For Cc1ccc(-c2ccc(=O)n(CC(=O)NCc3ccc(F)cc3)n2)cc1 the results were Abeta yeast res inactive, aSyn rescue 4%, TDP-43 yeast inh -5% and FUS yeast rescue inactive.
For CC[C@]12c3[nH]c4cc(-c5ccco5)ccc4c3CCN1C(=O)[C@@H](CC(=O)NCc1ccc(OC)c(OC)c1)C[C@@H]2C(=O)N1CCN(C(=O)c2ccco2)CC1 the results were Abeta yeast res inactive, aSyn rescue 4%, TDP-43 yeast inh 19% and FUS yeast rescue 35µM*.
COC(=O)Cn1c(=NC(=O)c2ccc(S(=O)(=O)N3CCOCC3)cc2)sc2cc(S(N)(=O)=O)ccc21 was read as Abeta yeast res inactive, aSyn rescue 6% and TDP-43 yeast inh 11%.
For CC(=O)c1c(O)c2ccccc2n(C)c1=O the results were Abeta yeast res inactive, aSyn rescue 6%, TDP-43 yeast inh -70% and FUS yeast rescue inactive.
`Cc1nc([N+](=O)[O-])c(Br)n1CC(=O)c1ccc2ccccc2c1` gave Abeta yeast res inactive, aSyn rescue 1%, TDP-43 yeast inh 16µM* and FUS yeast rescue 14µM*.
Screening COC(=O)c1ccc(S(=O)(=O)N2CCN(C(c3ccccc3)c3ccccc3)CC2)n1C returned Abeta yeast res inactive, aSyn rescue -1%, TDP-43 yeast inh 7% and FUS yeast rescue inactive.
Cc1nn(C)c(C)c1/C=C/C(=O)c1ccc(Cl)cc1Cl was read as Abeta yeast res inactive, aSyn rescue 10%, TDP-43 yeast inh 25µM* and FUS yeast rescue inactive.
CN1/C(=C/C(=O)c2nc(S(C)(=O)=O)ncc2Cl)C(C)(C)c2ccccc21 was read as Abeta yeast res inactive, aSyn rescue 4% and TDP-43 yeast inh 13µM*.
Cn1c(SC/C=C/c2ccccc2)nnc1-c1cccs1 was read as Abeta yeast res inactive, aSyn rescue 17%, TDP-43 yeast inh 18µM* and FUS yeast rescue inactive.
COC(=O)c1ccc(NC(=O)Cc2ccccc2)cc1 was read as Abeta yeast res inactive, aSyn rescue 1%, TDP-43 yeast inh 12% and FUS yeast rescue inactive.
COc1ccc(-c2ccc(C(=O)Nc3cccc(NS(C)(=O)=O)c3)c3occc23)c(C)c1 was read as Abeta yeast res inactive, aSyn rescue -7%, TDP-43 yeast inh 14µM* and FUS yeast rescue inconclusive.
Screening COC(=O)c1cc(CNC(=O)Cc2ccsc2)ccc1OC returned Abeta yeast res inactive, aSyn rescue 0%, TDP-43 yeast inh -1% and FUS yeast rescue inactive.
`c1coc(CNc2nc3nonc3nc2NCc2ccco2)c1` gave Abeta yeast res inactive, aSyn rescue 1%, TDP-43 yeast inh 9% and FUS yeast rescue inactive.
For COc1ccc(N2C(=O)CC(SCc3ccc(Cl)cc3)C2=O)cc1 (stereo unspecified) the results were Abeta yeast res inactive, aSyn rescue 12%, TDP-43 yeast inh 22µM* and FUS yeast rescue inactive.
Screening COc1ccc(CCNC(=O)CCc2c(C)nc3cc(-c4ccccc4OC)nn3c2C)c(OC)c1 returned Abeta yeast res inactive, TDP-43 yeast inh 18µM* and FUS yeast rescue inconclusive.
For N#CC1=C(N)N(c2ccccc2Sc2ccccc2)C(=O)C1 the results were Abeta yeast res inactive, aSyn rescue 1%, TDP-43 yeast inh -1% and FUS yeast rescue 28µM*.
CCSc1nnc(NC(=O)c2ccccc2C)s1 was read as Abeta yeast res inactive, aSyn rescue -9%, TDP-43 yeast inh 11µM* and FUS yeast rescue inactive.
Screening C/C(CC(=O)NCc1ccco1)=N\NC(=O)Cc1ccc(Cl)cc1 returned Abeta yeast res inactive, aSyn rescue 1%, TDP-43 yeast inh 12% and FUS yeast rescue inactive.

Compound activity: PubChem BioAssay, National Center for Advancing Translational Sciences (NCATS)
